The text below walks through data of PubChem BioAssay.

Several values for one entry are separate records, joined by “and”; a condition that tells them apart may be missing. Equal entries are not always repeated. Activity calls are given as the source filed them. Unless noted, how the calls were made is not given here.

Experiment [1] in a line: A549 cell viability effects, profiling panel, calcein-AM fluorescence, 48 h, basal (AID 1162). Further: test concentration not given here. The following applies: higher = more signal.
Experiment [2] can be described thus: adipocyte viability effects, profiling panel, cell-based, 3T3-L1 adipocytes, calcein-AM fluorescence, 48 h, basal (AID 1163). Further: test concentration not given here. The following applies: 3T3-L1 adipocytes viability, higher = more signal.
Experiment [3] in a line: HepG2 cell viability effects, profiling panel, calcein-AM fluorescence, 48 h, basal (AID 1164). Further: test concentration not given here. The following applies: higher = more signal.
Experiment [4] is described as follows: MM1S cell viability effects, profiling panel, calcein-AM fluorescence, 48 h, basal (AID 1165).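 Further: viability of MM1S multiple myeloma cells under basal unstimulated conditions; test concentration not given here.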 The note with it: higher = more signal.
Experiment [5] is described as follows: basal RPMI8226 viability, no added stimulus, profiling panel, cell-based, calcein-AM fluorescence, 48 h, PK04 Diversity Set (AID 1166).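 Further: cells grown under basal conditions without added stimulus; test concentration not given here.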 The following applies: RPMI8226 myeloma viability, higher = more signal.
Experiment [6] in a line: basal HepG2 mitochondrial membrane potential changes, profiling panel, cell-based, JC-1 fluorescence, 24 h, 100 nL compound (AID 1167). Further: test concentration not given here. The note with it: higher = more signal.
A short description of experiment [7]: basal 3T3-L1 adipocyte mitochondrial potential changes, profiling panel, cell-based, JC-1 fluorescence, 3T3-L1 adipocytes, 24 h, 100 nL compound (AID 1168). Further: test concentration not given here. The following applies: JC-1 mitochondrial fluorescence, higher = more signal, called active from +8 up or from −8 down.
Experiment [8] in a line: basal RPMI8226 mitochondrial membrane potential changes, profiling panel, cell-based, JC-1 fluorescence, 24 h, 100 nL compound (AID 1169). Further: test concentration not given here. The following applies: RPMI8226 myeloma, JC-1 mitochondrial potential fluorescence, higher = more signal.
Experiment [9] is described as follows: basal MM1S mitochondrial membrane potential changes, profiling panel, cell-based, JC-1 fluorescence, 24 h, 100 nL compound (AID 1170). Further: test concentration not given here. The following applies: higher = more signal.
A short description of experiment [10]: A549 lung cancer cell viability effects, profiling panel, resazurin fluorescence, 24 h, PK04 Diversity Set (AID 1171). Further: test concentration not given here. The following applies: higher = more signal, called active from +8 up or from −8 down.
Experiment [11] is described as follows: HepG2 liver cancer cell viability effects, profiling panel, resazurin fluorescence, 24 h, PK04 Diversity Set (AID 1172). Further: test concentration not given here. The following applies: higher = more signal.
Experiment [12] can be described thus: basal S. cerevisiae growth modulation, no modifier, primary screen, OD600, strain BY4716, 24 h, basal condition (AID 1173). The following applies: OD600, 24 h, higher = more signal, called active from +8 up or from −8 down.
Experiment [13] in a line: MM1S myeloma cell viability, profiling panel, resazurin fluorescence, basal, 24 h, PK04 Diversity Set (AID 1174). Further: test concentration not given here. The note with it: higher = more signal, called active from +8 up or from −8 down.
The target in experiment [14] is Dihydroorotate dehydrogenase (quinone), mitochondrial (Plasmodium falciparum (isolate 3D7)) (UniProt Q08210). The experiment is described as follows: PfDHODH enzyme inhibitors, primary screen, biochemical, C-terminal His tag, absorbance 600 nm (AID 1175).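 Further: recombinant parasite enzyme with a five histidine tag at its C terminus; test concentration not given here.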 The following applies: DCIP absorbance 600 nm, higher = more signal, called active from +8 up or from −8 down.
The nature of experiment [15]: P. aeruginosa biofilm formation inhibitors, primary screen, strain PAO1, LB-PBS medium, absorbance 600 nm (AID 1176). Further: test concentration not given here. The following applies: P. aeruginosa PAO1 growth/biofilm, A600, 12 h; higher = more signal.
Experiment [16] is described as follows: S. cerevisiae RM11-1a growth modifiers, primary screen, strain RM11-1a, OD600, basal, 24 h (AID 1177).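 Further: cultures grown under basal conditions with no added stressor; test concentration not given here.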 The note with it: OD600, 24 h, higher = more signal, called active from +8 up or from −8 down.
A short description of experiment [17]: E. coli acrAB mutant growth effects, primary screen, E. coli filamentation inducers, strain DRC39, OD650, 24 h (AID 1178).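 Further: growth measured as culture turbidity by optical density at 650 nm; test concentration not given here.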 The following applies: higher = more signal, called active from +8 up or from −8 down.
Experiment [18] can be described thus: E. coli acrAB mutant growth effects, primary screen, E. coli filamentation inducers, strain DRC39, OD650, 48 h (AID 1179).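 Further: screen aims at cell division blockers that make cells filament.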 The following applies: E. coli DRC39 delta-acrAB growth, higher = more signal, called active from +8 up or from −8 down.
A short description of experiment [19]: RPMI8226 myeloma cell viability, profiling panel, resazurin fluorescence, basal, 24 h, PK04 Diversity Set (AID 1180).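 Further: RPMI8826 multiple myeloma cell line at 5000 cells per well; test concentration not given here.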 The following applies: higher = more signal.
Experiment [20] addresses E3 ubiquitin-protein ligase XIAP (Homo sapiens) (UniProt P98170). The experiment is described as follows: XIAP binders, primary screen, biophysical, small-molecule microarray, fluorescence 635 nm (AID 1181).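 Further: score merges 667 nm emission and signal to noise over triplicate slides.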 The note with it: small-molecule microarray binding, higher = more signal.

Sequence of Dihydroorotate dehydrogenase (quinone), mitochondrial (Plasmodium falciparum (isolate 3D7)) (Q08210 whole entry, looked up): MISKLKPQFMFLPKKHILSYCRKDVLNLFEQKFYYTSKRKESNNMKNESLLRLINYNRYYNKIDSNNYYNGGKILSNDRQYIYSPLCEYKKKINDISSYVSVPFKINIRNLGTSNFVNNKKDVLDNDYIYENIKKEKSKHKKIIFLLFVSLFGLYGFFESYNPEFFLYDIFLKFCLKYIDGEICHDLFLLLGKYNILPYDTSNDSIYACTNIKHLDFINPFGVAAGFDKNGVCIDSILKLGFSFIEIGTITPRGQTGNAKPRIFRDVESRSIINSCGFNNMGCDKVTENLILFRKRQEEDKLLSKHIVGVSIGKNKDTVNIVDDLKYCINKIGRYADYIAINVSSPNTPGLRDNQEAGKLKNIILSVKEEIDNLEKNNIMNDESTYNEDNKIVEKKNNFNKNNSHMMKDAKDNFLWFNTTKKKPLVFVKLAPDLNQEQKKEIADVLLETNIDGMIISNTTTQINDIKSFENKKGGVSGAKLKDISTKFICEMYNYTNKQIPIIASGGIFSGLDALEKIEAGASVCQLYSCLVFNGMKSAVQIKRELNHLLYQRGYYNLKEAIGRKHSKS
Sequence of E3 ubiquitin-protein ligase XIAP (Homo sapiens) (P98170 whole entry, looked up): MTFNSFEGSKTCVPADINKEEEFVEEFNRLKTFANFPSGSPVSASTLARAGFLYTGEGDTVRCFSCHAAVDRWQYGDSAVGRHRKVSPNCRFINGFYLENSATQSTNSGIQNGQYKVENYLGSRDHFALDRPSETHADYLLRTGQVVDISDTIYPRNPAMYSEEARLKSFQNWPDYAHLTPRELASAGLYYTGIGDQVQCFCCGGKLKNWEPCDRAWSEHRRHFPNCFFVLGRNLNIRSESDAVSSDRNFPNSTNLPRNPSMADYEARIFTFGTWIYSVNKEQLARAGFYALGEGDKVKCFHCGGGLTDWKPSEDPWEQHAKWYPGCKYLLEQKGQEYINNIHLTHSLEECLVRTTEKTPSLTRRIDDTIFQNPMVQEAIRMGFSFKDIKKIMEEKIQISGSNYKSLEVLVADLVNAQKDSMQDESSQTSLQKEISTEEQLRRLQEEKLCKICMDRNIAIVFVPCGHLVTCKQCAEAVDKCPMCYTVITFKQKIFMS

As to `C=CCN(C(=O)C1N(C(C)(C)CO)C(=O)C2C(C(=O)O)C3C=CC21O3)C(C)(C)C` (stereo not given), the z-score in experiment [1] is -0.209 and -0.173; in experiment [2], -0.72 and 0.343; in experiment [3], 0.384 and 0.816; in [4], 0.676 and 0.647; in experiment [5], 0.0691 and 0.0574; in [6], -0.896 and 0.142. For the same molecule, the z-score in experiment [7] is -0.308 (inactive) and 0.228 (inactive); in experiment [8], 0.669 and -0.287; in experiment [9], 0.88 and 0.351; in [10], -0.777 (inactive) and -0.128 (inactive); in experiment [11] it was -0.724 and -0.381; in experiment [12], 1 (inactive) and 0.053 (inactive). Besides, the z-score is -0.638 (inactive) and 0.113 (inactive) in experiment [13]; -0.456 (inactive) and 0.109 (inactive) in [15]; 1.16 (inactive) and 1.25 (inactive) in experiment [16]; -0.706 (inactive) and 0.32 (inactive) in [17]; -0.687 (inactive) and 0.356 (inactive) in experiment [18]; -0.319 and -0.0012 in [19]. Moreover, the composite z-score in [14] is 1.3 (inactive) and -0.307 (inactive); in experiment [20] it was -0.326 and -0.212.
On to `C=CCN(CCCCC)C(=O)C1N(C(C)(C)CO)C(=O)C2C(C(=O)O)C3C=CC21O3` (stereo not given), for which the z-score in experiment [1] was -0.777 and -0.44; in experiment [2] it was -0.472 and -0.0106; in experiment [3] it was 0.174 and -0.209; in experiment [4], 0.369 and -0.0102; in experiment [5], -0.187 and -0.148; in [6] it was -0.66 and -1.15. The z-score in [7] is 0.044 (inactive) and -0.845 (inactive); in [8] it was 0.776 and 0.876; in experiment [9] it was 0.861 and 0.681; in experiment [10], 0.0106 (inactive) and -0.0941 (inactive); in experiment [11], -0.839 and -0.382; in experiment [12], 0.579 (inactive) and -0.295 (inactive). Besides, the z-score in experiment [13] was -1.09 (inactive) and -0.64 (inactive); in [15], -0.91 (inactive) and -1.08 (inactive); in [16] it was -1.01 (inactive) and -1.15 (inactive); in experiment [17], -0.62 (inactive) and 0.193 (inactive); in experiment [18] it was -0.396 (inactive) and 0.2 (inactive); in [19], -0.725 and -0.827. The composite z-score in [14] is 0.457 (inactive) and -0.446 (inactive); in [20] it was -0.0387 and -0.245.
On to `C=CCN(C(=O)C1N(c2ccc(CCO)cc2)C(=O)C2C(C(=O)O)C3C=CC21O3)c1ccc(OC)cc1` (stereo not given), for which the z-score is 0.414 and -0.783 in [1]; 0.432 and 0.014 in experiment [2]; -0.535 and -0.905 in experiment [3]; 1.02 and 1.1 in experiment [4]; -0.0159 and 0.492 in [5]; -0.19 and -0.0346 in experiment [6]. Also, the z-score in experiment [7] is -0.246 (inactive) and -0.356 (inactive); in experiment [8], -0.0146 and 0.609; in [9] it was -0.358 and 0.691; in [10], -1.23 (inactive) and 0.468 (inactive); in experiment [11] it was -1.89 and 0.336; in experiment [12], -0.311 (inactive) and -0.641 (inactive). The z-score in experiment [13] was -1.58 (inactive) and 0.522 (inactive); in experiment [15], -0.606 (inactive) and 0.428 (inactive); in [16], 0.671 (inactive) and -0.529 (inactive); in experiment [17], -0.782 (inactive) and 0.15 (inactive); in experiment [18] it was -0.949 (inactive) and -0.249 (inactive); in experiment [19] it was -0.641 and -0.0655. Besides, the composite z-score in [14] was 0.51 (inactive) and -0.392 (inactive); in [20], 0.0808 and -0.0054.
For `C[N+](C)(C)CCCCNC(=O)[C@H]1C[C@H]2C(=O)N[C@@H](CCCC[N+](C)(C)C)C(=O)N2[C@H]1c1cccc(OCCO)c1`, the z-score in experiment [1] is -0.663 and -0.261; in experiment [2], -0.488 and -0.571; in experiment [3], -1.13 and -0.231; in experiment [4], -0.485 and -1.67; in [5], 0.267 and 0.461; in [6], -1.2 and -0.91. Also, the z-score in experiment [7] was -0.0125 (inactive) and 0.0612 (inactive); in experiment [8] it was -0.117 and 0.49; in [9], -0.199 and -0.118; in [10], -0.964 (inactive) and -0.711 (inactive); in experiment [11], -0.114 and -3.58; in experiment [12], 0.315 (inactive) and -0.201 (inactive). In addition, the z-score was -1.18 (inactive) and -1.75 (inactive) in experiment [13]; 0.187 (inactive) and 0.23 (inactive) in experiment [15]; 0.152 (inactive) and -0.406 (inactive) in experiment [16]; -0.93 (inactive) and -1 (inactive) in experiment [17]; -1.32 (inactive) and -1.66 (inactive) in experiment [18]; -1.16 and -0.819 in [19]. Besides, the composite z-score is -27.2 (active) and -30.4 (active) in experiment [14]; 0.0159 and 0.136 in experiment [20].
With `C=C[C@@H](C)[C@@H](O)c1ccc(OCCO)cc1`, the z-score in [1] is -0.61 and 0.227; in [2], 0.513 and 0.464; in [3] it was -0.976 and 0.692; in experiment [4], 0.958 and -0.872; in experiment [5], -0.754 and 0.96; in experiment [6] it was 0.299 and 1.09. Also, the z-score in experiment [7] is -0.82 (inactive) and -0.165 (inactive); in experiment [8], -0.0815 and 0.346; in [9], 0.287 and -0.925; in experiment [10], 0.175 (inactive) and -0.652 (inactive); in experiment [11], 0.162 and 0.223; in [12], -3.96 (inactive) and -2.81 (inactive). For the same molecule, the z-score in experiment [13] was -0.435 (inactive) and 0.286 (inactive); in experiment [15], 0.331 (inactive) and 0.838 (inactive); in experiment [16], 0.909 (inactive) and 1.21 (inactive); in experiment [17] it was 1.12 (inactive) and 0.982 (inactive); in experiment [18], 0.795 (inactive) and 1.13 (inactive); in experiment [19] it was -0.112 and 0.616. Moreover, the composite z-score was 0.0788 (inactive) and -1.03 (inactive) in [14]; 0.103 and -0.15 in [20].
Regarding `C=CCN(CCCCC)C(=O)C(c1cccs1)N(C(=O)/C=C\C(=O)O)c1ccc(CCO)cc1` (stereo not given), the z-score in [1] is 1.11 and 0.437; in experiment [2], -4.27 and -0.651; in experiment [3], 0.877 and 1.59; in experiment [4] it was 1.78 and 1.21; in experiment [5], -0.174 and 0.104; in [6] it was -0.087 and 0.966. Moreover, the z-score is -0.177 (inactive) and 0.506 (inactive) in experiment [7]; 1.26 and -0.556 in experiment [8]; -0.138 and -0.377 in [9]; -0.235 (inactive) and -0.813 (inactive) in experiment [10]; -0.524 and -0.698 in [11]; -0.238 (inactive) and -0.173 (inactive) in experiment [12]. For the same molecule, the z-score in experiment [13] is -0.585 (inactive) and -0.372 (inactive); in experiment [15], -0.553 (inactive) and -0.621 (inactive); in experiment [16] it was 0.741 (inactive) and 0.428 (inactive); in experiment [17], 0.191 (inactive) and 0.129 (inactive); in [18], 0.712 (inactive) and 0.685 (inactive); in experiment [19] it was -0.359 and -0.583. The composite z-score is -0.249 (inactive) and -0.533 (inactive) in [14]; -0.346 and -0.138 in [20].
